Experimental data taken from PubChem BioAssay AID2401 (Southern Research Specialized Biocontainment Screening …, 2010).
In all, about 2,200 compounds went through this assay and about 530 (24%) were called active.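 The calls were made as follows: active = inhibition above a set limit at one or more concentrations of the dose series; inactive = inhibition under that limit at every dose.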 Not all results are given here. Entries with a potency or affinity are not part of this list.

Assay: nmpC-GFP reporter counter-screen in S. Typhimurium, dose response, counter-screen for PhoP regulon inhibitor project, Salmonella Typhimurium, GFP fluorescence (AID 2401);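 also: S. typhimurium with Mg-insensitive nmpC-GFP reporter grown at 10 µM Mg2+; drop in reporter fluorescence reflects general culture growth inhibition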
Details: 4 h; series mostly up to 150 µM

| Compound | outcome |
| --- | --- |
| S=C(Nc1cccc(Cl)c1)Nc1cccc2cnccc12 | inactive |
| S=C(NCc1cccnc1)Nc1ccc(Cl)cc1 | inactive |
| CSC(=NS(=O)(=O)c1ccccc1)SC | inactive |
| CCN(CC)c1ccc(/C=C(\C#N)C(=O)NCc2ccco2)cc1 | inactive |
| CCOC(=O)C1=C(C)NC(=O)NC1c1c(OCC(=O)N2CCCCC2)ccc2ccccc12 (stereo not given) | inactive |
| O=C(NCCSCc1ccccc1)c1ccc(F)cc1 | inactive |
| CCOc1ccc(-c2nnc(NC(=O)CCCOc3cccc(C)c3)o2)cc1 | inactive |
| COc1ccc(Br)cc1C(=O)NCc1cccnc1 | inactive |
| C=CCNc1sc(C(=O)c2ccc(C)cc2)c(N)c1C#N | inactive |
| Cc1ccc(C(=O)NCC(=O)OCC(=O)N2CCCc3ccccc32)cc1 | inactive |
| CCC(OC(=O)C(NC(=O)c1ccccc1)c1ccccc1)C(=O)Nc1cc(C)on1 (stereo not given) | inactive |
| COc1ccc(-c2nnc(SCC(=O)NCc3ccco3)o2)cc1 | inactive |
| CCn1c(SCC(=O)N2CCCCC2)nc(O)cc1=O | inactive |
| CC(=O)N1C(=O)C2(C(C#N)=C(N)Oc3c2c(C)nn3-c2ccccc2)c2ccccc21 (stereo not given) | inactive |
| Oc1ccc(N2CCN(Cc3ccc(OCCCN4CCCCC4)cc3)CC2)cc1 | inactive |
| O=C(COC(=O)/C=C/c1ccco1)Nc1cccc([N+](=O)[O-])c1 | inactive |
| CCc1c(C)c2cc(Cl)c(O)c(CN(C)C)c2oc1=O | inactive |
| Cc1[nH]c2ccccc2c1/C=N/Nc1ccc(F)cc1F | inactive |
| COc1ccc(-c2[nH]ncc2/C=C(\C#N)C(=O)NC2CC2)cc1 | inactive |
| N#Cc1nc(Cc2cccc3ccccc23)oc1NCCCN1CCOCC1 | inactive |
| CCCSc1ncc(Cl)c(C(=O)Nc2ccc(S(=O)(=O)N3CC(C)OC(C)C3)cc2)n1 (stereo not given) | inactive |
| CCn1nc(C(=O)NCc2ccco2)c(Cl)c1Cl | inactive |
| CCN(CC)Cc1c[nH]c2c(C(=O)OC)cccc12 | inactive |

| Compound | outcome |
| --- | --- |
| Cc1ccccc1Cn1nc(C)c(NC(=O)c2noc3c2CCc2ccccc2-3)c1C | inactive |
| c1nc(N2CCC3(CC2)OCCO3)c2c3c(sc2n1)CCCC3 | inactive |
| COCCSc1ccccc1C(=O)NCC1CCCO1 (stereo not given) | inactive |
| COc1ccccc1Nc1nc(NCc2ccco2)c2ccccc2n1 | inactive |
| CCCOc1ccc(C2NC(=S)NC(c3ccccc3)=C2C(=O)Nc2ccc(C)cc2)cc1OC (stereo not given) | inactive |
| N#Cc1nc(-c2cccs2)oc1NCCCN1CCOCC1 | inactive |
| COc1ccc(C)cc1NC(=O)C(Sc1nnc(-c2ccncc2)n1-c1ccc(Cl)cc1)c1ccccc1 (stereo not given) | inactive |
| COc1ccc(OC)c(/C=N/NC(=O)Cc2nc3ccccc3[nH]2)c1 | inactive |
| Cc1ccc(/C=N/NC(=O)Cn2cnc3ccccc32)o1 | inactive |
| C=CCn1c(SCCOc2ccc(OC)cc2)nnc1C(C)NC(=O)c1ccc(OC)cc1 (stereo not given) | inactive |
| O=C(CSCc1nc2ccccc2[nH]1)Nc1ccc2ccccc2c1 | inactive |
| CC(Cl)C(=O)NNc1cccc(Cl)n1 (stereo not given) | inactive |
| O=S(=O)(c1ccc2c(c1)OCCO2)N1CCN(c2cccc(Cl)c2)CC1 | inactive |
| O=C(CSc1ncn[nH]1)Nc1cccc2ccccc12 | inactive |
| COc1ccc(Oc2ccccc2/C=N/O)cc1 | inactive |
| CCCNC(=O)CN(C1CCCCC1)S(C)(=O)=O | inactive |
| Cc1nnc(SC(C)C(=O)Nc2ccc(S(=O)(=O)N3CCCCCC3)cc2)s1 (stereo not given) | inactive |
| O=S(=O)(/N=C(/Nc1cccc2ccccc12)c1ccccc1)c1cccs1 | inactive |
| COc1ccc(-c2ccccc2)cc1NCc1ccccc1C | inactive |
| O=C(Cc1c[nH]c2ccccc12)N/N=C/c1ccc(F)cc1 | inactive |
| NC(=O)CCc1c[nH]c2ccccc12 | inactive |
| CCc1nn2cc(C(=O)c3cc(Cl)ccc3O)cnc2c1-c1ccc(F)cc1 | inactive |
| Cc1cc(C(=O)COC(=O)CNC(=O)c2ccco2)c(C)n1Cc1ccco1 | inactive |

| Compound | outcome |
| --- | --- |
| c1ccc(Nc2ccnc(Nc3ccccc3)n2)cc1 | inactive |
| Cc1[nH]c2ccccc2c1C(O)CN1CCN(c2cccc(C(F)(F)F)c2)CC1 (stereo not given) | inactive |
| Brc1cccc(CNc2nc3ccccc3n2CCN2CCCCC2)c1 | inactive |
| Cc1cc(C(=O)N/N=C/c2ccc[nH]2)no1 | inactive |
| CC(C)CCNC(=S)Nc1ccc([N+](=O)[O-])cc1 | inactive |
| CC1=CC(C)C2(CO)COC(c3ccccc3O)C1C2C (stereo not given) | inactive |
| CCOC(=O)c1sc(-c2ccc(C(F)(F)F)cc2)nc1O | inactive |
| CC(Oc1ccc(Cl)cc1)c1ccnn1S(=O)(=O)c1ccccc1 (stereo not given) | inactive |
| CC(=O)Nc1ccc(S(=O)(=O)N2CCC(n3cnc4cc(F)ccc43)CC2)cc1 | inactive |
| CCOC(=O)C1=C(C)N=c2s/c(=C\c3ccncc3)c(=O)n2C1c1ccc2c(c1)OCO2 (stereo not given) | inactive |
| COc1ccc(C(=O)COc2nc(C)cc(C)c2C#N)cc1 | inactive |
| COc1ccc2nc(NC(=O)C3CCCN3S(=O)(=O)c3ccc(C)cc3)sc2c1 (stereo not given) | inactive |
| Clc1ccc(Nc2ncnc3c2cnn3-c2ccccc2)cc1 | inactive |
| COc1cc(CNc2ccc(CNc3ncn[nH]3)cc2)ccc1OCC(=O)NC(C)(C)C | inactive |
| NC[C@@]12CCCC1C1CCC2C1 (stereo not given in full) | inactive |
| O=C(Oc1ccc[nH]c1=O)c1cc([N+](=O)[O-])cc([N+](=O)[O-])c1 | inactive |
| CC(O)CNc1cc(N)c([N+](=O)[O-])cc1[N+](=O)[O-] (stereo not given) | inactive |
| CC(NC(=O)C1(C)CC1(Br)Br)C(C)(C)C (stereo not given) | inactive |
| Cc1cc(C(=O)N/N=C/c2cc(Br)cc(Br)c2OC(=O)c2ccccc2)n[nH]1 | inactive |
| Cc1cc2ncn(C3CC(=O)N(Cc4ccc(N5CCCC5=O)cc4)C3=O)c2cc1C (stereo not given) | inactive |
| O=C(CSc1nnc2n(C3CCCCC3)c(=O)c3ccccc3n12)OC1CCCCC1 | inactive |
| Cc1ccc2cc(C(=O)O)c(C)nc2c1 | inactive |
| Cc1ccccc1NC(=O)Nc1cccs1 | inactive |

| Compound | outcome |
| --- | --- |
| Cc1ccc(S(=O)(=O)N2CCCC2C(=O)OCc2ccco2)cc1 (stereo not given) | inactive |
| CCCOc1ccc(Cn2cnc3ccccc32)cc1 | inactive |
| Cc1cc(C)nc(NC(=O)Cc2cccs2)n1 | inactive |
| Cc1c(C)n(Cc2ccccc2)c2ncnc(N)c12 | inactive |
| O=C(NCc1cccnc1)c1cc2ccccc2oc1=O | inactive |
| COC(=O)Cc1ccc(NC(=S)N2CCN(c3ccc(F)cc3)CC2)cc1 | inactive |
| CCn1cc(C(=O)NCc2ccncc2)c(=O)c2cc(F)c(N3CCN(C(=O)c4ccco4)CC3)cc21 | inactive |
| Cc1cc(SCC(N)=O)nc(SCC(=O)c2ccccc2)n1 | inactive |
| COC(=O)C1(O)CC(C(C)C)=NN1C(=O)c1ccc(Cl)cc1 (stereo not given) | inactive |
| Cc1ccc(C(=O)NC(=S)Nc2cccc3c(C)cc(C)nc23)cc1 | inactive |
| Cc1ccc(Nc2nnc(C3C(=O)N(C)C4(C)CC3c3cc(Br)ccc3O4)s2)cc1 (stereo not given) | inactive |
| Cc1cccc(OCCSCc2nc3ccccc3[nH]2)c1 | inactive |
| Cn1c(SCC(=O)N2c3ccccc3CCc3ccccc32)nnc1-c1cc2ccccc2cc1O | inactive |
| O=C(Cn1nc(C(F)(F)F)c2c1CCCCC2)N1CCOCC1 | inactive |
| CCOC(=O)C1=CSC2=NS(=O)(=O)CCN12 | inactive |
| [O-]/[N+](=C\c1ccncc1)c1ccccc1 | inactive |
| Cc1c(C(=O)Nc2cccc(Cl)c2)c2ccccn2c1CCc1ccncc1 | inactive |
| COc1cc(C)ccc1OCCCOc1ccccc1Br | inactive |
| COC(=O)c1cc(C#N)c(Oc2ccccc2OC)nc1C | inactive |
| Cc1occc1C(=O)n1cnc2ccccc21 | inactive |
| COc1cccc2[nH]c3c(N4CCC(C)CC4)ncnc3c12 | inactive |
| NC(=O)C1(NC(=O)[C@@H]2CC3(CC(c4cccc(NC(=O)[C@@H]5CCC(=O)N5)c4)=NO3)CN2C(=O)Cc2ccc(Cl)cc2)CC1 (stereo not given in full) | inactive |
| Cc1ccc(/C(O)=C2\C(=O)C(=O)N(CC(C)O)C2c2cccc(F)c2)cc1 (stereo not given) | inactive |

| Compound | outcome |
| --- | --- |
| CCCCOc1ccc(S(=O)(=O)NNC(=O)C2Cc3c(ccc4ccccc34)O2)cc1 (stereo not given) | inactive |
| O=C(CN1CCCCC1)Nc1cccc(Br)c1 | inactive |
| Cc1ccc(S(=O)(=O)c2c(C(=O)c3ccccc3)cnc3cc4c(cc23)OCCO4)cc1 | inactive |
| OC(COc1ccc2ccccc2c1Br)Cn1ccnc1 (stereo not given) | inactive |
| CC(C)c1ccc(C2NC(=O)NC3=C2CCc2ccccc23)cc1 (stereo not given) | inactive |
| O=C(Nc1ccc(Cl)c(Cl)c1)Nc1ccccc1O | inactive |
| CCCCOc1ccc(NC(=O)Nc2nnc(C)s2)cc1 | inactive |
| N/C(=N/OC(=O)c1ccccc1Cl)c1ncc([N+](=O)[O-])s1 | inactive |
| CC(=O)c1ccc(NC(=O)Nc2cccc(Cl)c2)cc1 | inactive |
| Cc1ccc(Oc2ccc3c(c2)C(=O)N(c2ccc(S(=O)(=O)Nc4nccs4)cc2)C3=O)cc1 | inactive |
| CN(C)C(CNC(=O)Nc1cccc(Cl)c1)c1cccnc1 (stereo not given) | inactive |
| COc1ccc(N2CCN(C(=O)C3CCCO3)CC2)cc1 (stereo not given) | inactive |
| CN1C(=O)CC(P(=O)(c2ccccc2)c2ccccc2)N(C)C1=O (stereo not given) | inactive |
| c1ccc(OCCCN2CCCC2)cc1 | inactive |
| O=C(C1CCN(C2CC(=O)N(Cc3ccccc3)C2=O)CC1)N1CCCCCC1 (stereo not given) | inactive |
| COc1cccc(NC(=O)Cn2c(=O)n(CCCC(=O)NCc3ccco3)c(=O)c3ccccc32)c1 | inactive |
| Nc1ccc2oc3ccccc3c2c1 | inactive |
| Nc1ccc2oc(=O)c3ccccc3c2c1 | inactive |
| COC(=O)c1sccc1NC(=O)CSc1ccccc1NS(=O)(=O)c1ccc(Cl)cc1 | inactive |
| Cc1ccc(N2C(=O)CC(n3ccnc3)C2=O)cc1C (stereo not given) | inactive |
| CCN(CC)CCCn1c(=S)[nH]c2cc(OC)c(OC)cc2c1=O | inactive |
| CC(=O)C1=C(C)Nc2ncnn2C1c1ccccc1OCc1ccccc1 (stereo not given) | inactive |
| CCOc1ccc(-n2c(SCc3nc(-c4ccc(C)cc4)no3)nnc2-c2ccncc2)cc1 | inactive |
